Shown are actives, neighbours in structure and some others; about 1.7% of the full set was active somewhere.
S1P2 ag = agonists of human S1P2 receptor | AID 729 | 97,000 tested, 0.46% active | S1P2-expressing cell line, agonist reporter read-out | activation, % at 4.5 µM | O95136; in the data active = activation above about 16%
Target sequence (O95136 whole entry, looked up): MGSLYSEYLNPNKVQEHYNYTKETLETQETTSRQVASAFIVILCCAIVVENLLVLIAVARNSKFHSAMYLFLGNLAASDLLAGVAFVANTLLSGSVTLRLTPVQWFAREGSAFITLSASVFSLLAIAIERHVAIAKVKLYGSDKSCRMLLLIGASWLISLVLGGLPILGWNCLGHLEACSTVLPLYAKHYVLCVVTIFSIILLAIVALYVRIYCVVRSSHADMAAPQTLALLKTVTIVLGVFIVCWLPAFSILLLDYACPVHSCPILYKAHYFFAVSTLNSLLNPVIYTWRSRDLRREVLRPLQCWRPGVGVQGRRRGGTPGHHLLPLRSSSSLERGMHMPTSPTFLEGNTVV
MRP resist rev = compounds reversing MRP-mediated drug resistance; 85,000 tested, 0.04% active; differential viability (reversal), % at 10 µM; H69AR cells + 2 uM doxorubicin, CellTiter-Glo, 72 h;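 active = viability drop by adding the cancer drug above about 55%, with treated viability meeting a 40% cutoff, limit read from the data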;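 also: larger differential means the compound sensitizes cells more to doxorubicin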
MRP-1 activ = MRP-1 activation; H69AR cells + doxorubicin, viability rescue, CellTiter-Glo; viability increase, % at 10 µM; 140,000 tested, 0.61% active; AID 799;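 active = viability gain under doxorubicin at or above a set limit, the compound median plus 3 SD, cut at about 4.7% in these data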;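 also: MRP-1 overexpressing cells given doxorubicin 25 µM after compound pretreatment; 18-22 h compound pretreatment then 72 h with doxorubicin before readout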
GALR2 antag = blocks the human galanin receptor 2 | O43603 | GALR2-expressing cells, antagonist mode | inhibition, % at 4 µM | 140,000 tested, 0.39% active | AID 828; in the data active = inhibition above about 27%;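 also: cells stimulated with galanin 1-16 at roughly its EC80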
GALR2 ag = GALR2 (human) receptor agonism; O43603; GALR2-expressing cells, agonist activation read-out; activation, % (concentration not given with the values); 140,000 tested, 0.48% active; AID 803; in the data active = activation above about 5%, passing the limit was not always enough
S1P2 antag = antagonists of human S1P2 receptor. inhibition, % at 5 µM. 97,000 tested, 0.21% active. cell-based S1P2 antagonist assay, inhibition at 5 uM. O95136; in the data active = inhibition above about 45%;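 also: CRE beta-lactamase reporter cells expressing human S1P2 stimulated with S1P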
Hits are given with their value.

How did N#Cc1ccc(-c2ccc(OCC(=O)NCC(=O)Nc3ccc(F)c(F)c3F)cc2)cc1 do in these assays?
MRP-1 activ: inactive; GALR2 antag: inactive; GALR2 ag: inactive

Results for O=C(CNC(=O)c1ccc(S(=O)(=O)N2CCCC2)cc1)N/N=C/c1ccc(Cl)cc1Cl ?
MRP-1 activ: inactive; GALR2 antag: inactive; GALR2 ag: inactive

How did COc1ccc(/C=N/Nc2cc(C)nc(-n3nc(C)cc3C)n2)cc1 do in these assays?
MRP-1 activ: 9.1; GALR2 antag: inactive; GALR2 ag: inactive

How did CCn1cc(C(=O)Nc2ccc(OC)c(OC)c2)c2cc(OC)c(OC)cc2c1=O do in these assays?
S1P2 ag: 22; MRP resist rev: inactive; MRP-1 activ: inactive; GALR2 antag: inactive; GALR2 ag: inactive; S1P2 antag: inactive

What do the screens show for `CC(O)(CS(=O)(=O)Cc1ccccc1)C(=O)Nc1cccc(C(F)(F)F)c1` (configuration not stated)?
S1P2 ag: inactive; MRP-1 activ: inactive; GALR2 antag: inactive; GALR2 ag: inactive; S1P2 antag: inactive

Results for COc1ccc(Br)cc1/C=N/NC(=O)c1nc(-c2ccccc2)n2c1CCCCC2 ?
S1P2 ag: inactive; MRP-1 activ: inactive; GALR2 antag: inactive; GALR2 ag: inactive; S1P2 antag: inactive

How did COc1cc(C2C(C#N)=C(N)Oc3c2c(-c2ccccc2)nn3-c2ccccc2)cc(OC)c1OC (configuration not stated) do in these assays?
MRP-1 activ: inactive; GALR2 antag: inactive; GALR2 ag: inactive

How did CCn1c2ccccc2c2cc(Nc3cc(C)nc4ncnn34)ccc21 do in these assays?
MRP resist rev: inactive; MRP-1 activ: inactive; GALR2 antag: 34.2; GALR2 ag: inactive

How did O=C1[C@@H]2[C@H](Cc3ccc(O)cc3)N[C@]3(C(=O)Nc4ccccc43)[C@@H]2C(=O)N1c1ccc(F)cc1 do in these assays?
S1P2 ag: inactive; MRP resist rev: inactive; MRP-1 activ: 5.7; GALR2 antag: inactive; GALR2 ag: inactive; S1P2 antag: inactive

Results for CN(C1CCCCC1)S(=O)(=O)c1cccc(C(=O)OCC(=O)NC2CCCc3ccccc32)c1 (configuration not stated) ?
MRP-1 activ: inactive; GALR2 antag: inactive; GALR2 ag: inactive

What do the screens show for `O=c1[nH]c(SCc2n[nH]c(=S)n2-c2ccccc2)nc2sc3c(c12)CCC3`?
S1P2 ag: inactive; MRP resist rev: inactive; MRP-1 activ: inactive; GALR2 antag: inactive; GALR2 ag: inactive; S1P2 antag: inactive

Results for Cc1ccc(NC(=O)CN(C)C(=O)c2ccc(C(F)(F)F)cc2)cc1 ?
MRP-1 activ: inactive; GALR2 antag: inactive; GALR2 ag: inactive

Results for O=C1N/C(=C\c2ccc(N3CCOCC3)c(F)c2)C(=O)N1Cc1ccccc1 ?
S1P2 ag: inactive; MRP-1 activ: inactive; GALR2 antag: inactive; GALR2 ag: inactive; S1P2 antag: inactive

What do the screens show for `CCN(CC)c1ccc(NC(=O)Nc2ccccc2C(F)(F)F)cc1`?
S1P2 ag: 62; MRP-1 activ: inactive; GALR2 antag: inactive; GALR2 ag: inactive; S1P2 antag: inactive

How did Cc1ccc(C2CC(C(F)(F)F)n3nc(C(=O)NCc4c(C)nn(C)c4C)c(Cl)c3N2)cc1 (configuration not stated) do in these assays?
S1P2 ag: inactive; MRP-1 activ: 6.4; GALR2 antag: inactive; GALR2 ag: inactive; S1P2 antag: inactive

What do the screens show for `CC(=NC(C)C)C1=C(O)C(C)OC1=O` (configuration not stated)?
MRP-1 activ: inactive; GALR2 antag: inactive; GALR2 ag: inactive

What do the screens show for `O=C(Nc1nc(-c2ccc(Oc3ccccc3)cc2)cs1)C1=COCCO1`?
MRP-1 activ: 7.1; GALR2 antag: inactive; GALR2 ag: inactive

How did COc1ccc(C(=O)NCc2ccc3c(c2)OCO3)cc1S(=O)(=O)N(C)Cc1ccccc1 do in these assays?
MRP-1 activ: 7.3; GALR2 antag: inactive; GALR2 ag: inactive

Results for CC(C)CC(=O)NCCCCc1ccccc1 ?
MRP-1 activ: inactive; GALR2 antag: inactive; GALR2 ag: inactive

Results for Cc1cc(N/N=C/c2ccc(O)cc2O)nc(-c2ccccc2O)n1 ?
MRP-1 activ: inactive; GALR2 antag: inactive; GALR2 ag: inactive

How did N#Cc1nc(COc2ccc(F)cc2)oc1N1CCC(Cc2ccccc2)CC1 do in these assays?
S1P2 ag: inactive; MRP resist rev: inactive; MRP-1 activ: 5.3; GALR2 antag: inactive; GALR2 ag: inactive; S1P2 antag: inactive

How did CCn1c(=N)c(C(=O)OC)cc2c(=O)n3ccccc3nc21 do in these assays?
MRP resist rev: inactive

How did COc1cccc(/C=N/NC(=O)CNC(=O)c2ccc3c(c2)OCCO3)c1O do in these assays?
MRP-1 activ: 5.9; GALR2 antag: inactive; GALR2 ag: inactive

What do the screens show for `CNc1sc(C(=O)c2ccc(F)cc2)c(N)c1-c1nc2ccccc2s1`?
S1P2 ag: inactive; MRP resist rev: inactive; MRP-1 activ: inactive; GALR2 antag: inactive; GALR2 ag: inactive; S1P2 antag: inactive

Results for CNc1sc(C(=O)c2cccs2)c(N)c1-c1nc2ccccc2s1 ?
MRP resist rev: inactive; MRP-1 activ: 9.0; GALR2 antag: inactive; GALR2 ag: inactive

Results for Cc1cc(/C=C(/C#N)c2nc3ccccc3[nH]2)c(C)n1-c1cccc([N+](=O)[O-])c1 ?
S1P2 ag: 30; MRP resist rev: inactive; MRP-1 activ: inactive; GALR2 antag: inactive; GALR2 ag: inactive; S1P2 antag: inactive

What do the screens show for `COc1ccc(CCNC(=O)CSc2nc3c(c(=O)n(C)c(=O)n3C)n2C)cc1OC`?
S1P2 ag: inactive; MRP resist rev: inactive; MRP-1 activ: inactive; GALR2 antag: inactive; GALR2 ag: inactive; S1P2 antag: inactive

How did CCOC(=O)c1ccc(NC(=O)Nc2ccc(F)cc2)cc1 do in these assays?
S1P2 ag: 22; MRP resist rev: inactive; MRP-1 activ: inactive; GALR2 antag: inactive; GALR2 ag: inactive; S1P2 antag: inactive

How did Cc1ccc(S(=O)(=O)Nc2nc3ccccc3nc2NCc2ccc3c(c2)OCO3)cc1C do in these assays?
MRP-1 activ: 5.9; GALR2 antag: inactive; GALR2 ag: inactive

What do the screens show for `COc1ccc(-c2nn(-c3ccccc3)cc2/C=N/NC(=O)c2ccc(Br)o2)cc1`?
S1P2 ag: inactive; MRP-1 activ: inactive; GALR2 antag: inactive; GALR2 ag: inactive; S1P2 antag: 47

How did Cc1nc(C(F)(F)F)nc(Nc2ccc(N=Nc3ccccc3)cc2)c1C#N do in these assays?
MRP-1 activ: inactive; GALR2 antag: inactive; GALR2 ag: inactive

How did Nc1nnc(-c2cc3ccccc3oc2=O)s1 do in these assays?
S1P2 ag: inactive; MRP resist rev: inactive; MRP-1 activ: inactive; GALR2 antag: inactive; GALR2 ag: inactive; S1P2 antag: inactive

What do the screens show for `Nc1ccc(CC2SC(=O)NC2=O)cc1` (configuration not stated)?
S1P2 ag: inactive; MRP resist rev: inactive; MRP-1 activ: 9.4; GALR2 antag: inactive; GALR2 ag: inactive; S1P2 antag: inactive

What do the screens show for `CCN(C(=O)CN1CCN(S(=O)(=O)c2cc(Cl)ccc2Cl)CC1)c1c(N)n(Cc2ccccc2)c(=O)[nH]c1=O`?
MRP-1 activ: inactive; GALR2 antag: inactive; GALR2 ag: inactive

What do the screens show for `CCCCCCn1c(O)c(/C=C2\C=NN=C2c2ccccc2)sc1=S`?
MRP-1 activ: 5.3; GALR2 antag: inactive; GALR2 ag: inactive

How did Cc1cc(C)nc(N/N=C/c2cccc3ccccc23)n1 do in these assays?
MRP-1 activ: 5.7; GALR2 antag: inactive; GALR2 ag: inactive
